Measurements from PubChem BioAssay (NCATS).
Records with an inconclusive call do not appear. Entries that show only a call come without a potency. Active and inactive are the calls of the source. Calls come from the whole dose curve; as a rule, active = well fitted curve in the direction sought with a large enough effect; inconclusive = small, poorly fitted or top-dose-only effect, or another doubt; inactive = no such curve, though single readings can be large; an effect the other way counts as inactive or inconclusive.

Tests used:
[1] = Cell Viability - LYMP2-005 (AID 967); note: series mostly up to about 92 µM
Summary of the method: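 CellTiter-Glo luminescence (cellular ATP) read-out; LYMP2-005 lymphoblastoid cells, 2500/well, 5 h pre-incubation, then 24 h compound exposure at 37 C in complete medium. Tetraoctylammonium bromide positive control; AC50 by standard Hill fit.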

[2] = Cell Viability - LYMP2-009 (AID 968); note: nearly all actives have a fitted effect of over 55% in size; note: potency is the fitted concentration of half-maximal effect
[3] = Cell Viability - LYMP2-013 (AID 970); note: nearly all actives have a fitted effect of over 55% in size; note: potency is the fitted concentration of half-maximal effect
Summary of the method: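 Human lymphoblastoid cells, 2500/well, were preincubated 5 hr at 37 C, then treated with compounds for 24 hr at 37 C in complete medium. Intracellular ATP was read by CellTiter-Glo luminescence; AC50 from Hill-equation fits of concentration-response data.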

[4] = Cell Viability - LYMP2-015 (AID 971); note: nearly all actives have a fitted effect of over 55% in size; note: potency is the fitted concentration of half-maximal effect
Summary of the method: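 Human lymphoblastoid cells (2500/well) in complete medium were preincubated 5 hr at 37 C, then compound-treated 24 hr at 37 C. Intracellular ATP was read by CellTiter-Glo luminescence after 30 min at room temperature; AC50 came from Hill-equation concentration-response fits.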

[5] = Cell Viability - LYMP2-017 (AID 972); note: series mostly up to about 92 µM; nearly all actives have a fitted effect of over 55% in size
Summary of the method: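 Human lymphoblastoid cells (2500/well) were seeded in complete medium, held 5 hr at 37 C, then exposed to compounds for 24 hr at 37 C. Intracellular ATP was read by CellTiter-Glo luminescence after 30 min at room temperature, with AC50 values from Hill-equation fits.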

[6] = Cell Viability - LYMP2-019 (AID 973); note: nearly all actives have a fitted effect of over 55% in size; note: potency is the fitted concentration of half-maximal effect
Summary of the method: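 Human lymphoblastoid cells were seeded at 2500 cells/well, preincubated 5 hr at 37 C, then exposed to compounds for 24 hr at 37 C in complete medium. Intracellular ATP was measured by CellTiter-Glo luminescence; AC50 from Hill fits.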

[7] = Cell Viability - LYMP2-021 (AID 974); note: potency is the fitted concentration of half-maximal effect
Summary of the method: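 Human lymphoblastoid cells (2500/well) were preincubated 5 hr at 37 C, then exposed to compounds for 24 hr at 37 C in complete medium. Intracellular ATP was read by CellTiter-Glo luminescence; AC50 came from Hill-equation fits of concentration-response data.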

[8] = Cell Viability - LYMP2-023 (AID 975); note: nearly all actives have a fitted effect of over 55% in size; note: potency is the fitted concentration of half-maximal effect
Summary of the method: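 Human lymphoblastoid cells (2500/well) were preincubated 5 hr at 37 C, then exposed to compounds for 24 hr at 37 C in complete medium. Cellular ATP was read by CellTiter-Glo luminescence, and AC50 came from Hill-equation fits.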

[9] = Cell Viability - LYMP2-004 (AID 966); note: nearly all actives have a fitted effect of over 65% in size; note: potency is the fitted concentration of half-maximal effect
Summary of the method: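 Human lymphoblastoid cells (2500/well) in complete medium were treated with compounds for 24 hr at 37 C, then intracellular ATP was measured by CellTiter-Glo luminescence. AC50 values came from Hill-equation fits of concentration-response data.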

[10] = Cell Viability - LYMP2-011 (AID 969); note: nearly all actives have a fitted effect of over 60% in size; note: potency is the fitted concentration of half-maximal effect
Summary of the method: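 Human lymphoblastoid cells (2500/well) were plated in complete medium, preincubated 5 hr at 37 C, then exposed to compounds for 24 hr at 37 C. Intracellular ATP was read by CellTiter-Glo luminescence, and AC50 came from Hill-equation concentration-response fits.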

Structure (SMILES) | outcome [1] | Potency [2] | Potency [3] | Potency [4] | Potency [5] | Potency [6] | Potency [7] | Potency [8] | Potency [9] | Potency [10]
CCC(C)O (centres undefined) | inactive | inactive | inactive | inactive | inactive | inactive | inactive | inactive | – | –
CC(C)N(C)C | – | inactive | inactive | inactive | inactive | inactive | inactive | inactive | inactive | –
Cc1ccccc1C(N)=O | – | inactive | inactive | inactive | inactive | inactive | inactive | inactive | – | inactive
ClC/C=C/CCl | – | inactive | inactive | inactive | inactive | – | – | inactive | – | inactive
CC(=O)c1nccs1 | – | inactive | inactive | inactive | inactive | inactive | inactive | inactive | inactive | –
COC(=O)CC#N | inactive | – | inactive | – | – | inactive | – | inactive | – | inactive
CC(C)(O)CCC(C)(C)O | – | inactive | – | inactive | – | inactive | inactive | inactive | inactive | inactive
CC=O | – | inactive | – | – | inactive | inactive | inactive | inactive | inactive | inactive
c1ccc2c(c1)Oc1ccccc1S2 | inactive | inactive | inactive | inactive | inactive | inactive | inactive | inactive | – | inactive
O=C1CCCCC1 | – | – | inactive | inactive | inactive | inactive | inactive | inactive | inactive | inactive
CC(C)CCOC(=O)/C=C/c1ccccc1 | – | inactive | inactive | inactive | inactive | inactive | inactive | inactive | inactive | –
Nc1cccc([N+](=O)[O-])c1 | inactive | – | inactive | inactive | inactive | inactive | inactive | inactive | – | inactive
COc1ccc(N)c(C)c1 | – | inactive | inactive | – | – | inactive | inactive | inactive | inactive | inactive
CC(CCl)OC(C)CCl (centres undefined) | inactive | inactive | inactive | inactive | inactive | inactive | – | inactive | – | inactive
Nc1c(Cl)cc(Cl)cc1Cl | inactive | inactive | inactive | inactive | inactive | inactive | inactive | inactive | – | inactive
Nc1cc(Cl)c(N)c(Cl)c1 | – | inactive | – | inactive | inactive | inactive | inactive | inactive | inactive | inactive
O=Nc1ccc(NO)cc1 | – | 50.1 µM (active) | – | – | – | 50.1 µM (active) | 50.1 µM (active) | inactive | 50.1 µM (active) | –
CC1CCC2CC1C2(C)C (centres undefined) | – | inactive | inactive | inactive | inactive | inactive | inactive | inactive | – | inactive
Cc1cccc2ccccc12 | – | inactive | – | – | inactive | inactive | inactive | inactive | inactive | inactive
CC1(N)CCC(C(C)(C)N)CC1 (centres undefined) | – | – | inactive | inactive | inactive | inactive | inactive | inactive | inactive | inactive

Structure (SMILES) | outcome [1] | Potency [2] | Potency [3] | Potency [4] | Potency [5] | Potency [6] | Potency [7] | Potency [8] | Potency [9] | Potency [10]
O=C(O)c1cc(Cl)cc(Cl)c1 | – | inactive | inactive | inactive | inactive | inactive | inactive | inactive | inactive | –
O=C(O)CCSSCCC(=O)O | inactive | inactive | inactive | inactive | inactive | inactive | inactive | inactive | – | inactive
Cc1ccc(C)cc1 | inactive | inactive | inactive | inactive | inactive | inactive | inactive | inactive | – | inactive
C=C(C)C(=O)OC | – | inactive | – | inactive | inactive | inactive | inactive | inactive | inactive | inactive
ClCCl | – | inactive | – | inactive | inactive | inactive | inactive | inactive | inactive | inactive
CC(N)CN (centres undefined) | – | inactive | – | inactive | inactive | inactive | inactive | inactive | inactive | inactive
CCCCN(CCO)CCCC | – | inactive | inactive | – | inactive | inactive | inactive | inactive | inactive | inactive
O=C(O)c1ccc(Cl)c(Cl)c1 | inactive | inactive | – | inactive | inactive | inactive | inactive | inactive | – | inactive
OC1CCCC1 | – | inactive | inactive | inactive | inactive | inactive | inactive | inactive | inactive | –
COC(=O)c1ccccc1 | inactive | inactive | inactive | inactive | inactive | inactive | – | inactive | – | inactive
CCCCC(CC)COCC1CO1 (centres undefined) | – | – | inactive | inactive | inactive | inactive | inactive | inactive | inactive | inactive
O=C1OC(=O)c2c(Br)c(Br)c(Br)c(Br)c21 | – | – | inactive | inactive | inactive | inactive | – | inactive | inactive | inactive
Cc1ccc(Cl)cc1 | – | inactive | inactive | – | inactive | inactive | inactive | inactive | inactive | inactive
Cc1cccc(C(=O)O)c1 | – | inactive | inactive | inactive | inactive | inactive | inactive | inactive | inactive | –
CCCCC/C=C/C=C/C=O | – | 39.8 µM (active) | 50.1 µM (active) | 31.6 µM (active) | – | 50.1 µM (active) | 39.8 µM (active) | 50.1 µM (active) | – | 39.8 µM (active)
Cc1ccc(Cl)cc1N | – | inactive | inactive | inactive | – | inactive | inactive | inactive | – | inactive
O=Cc1ccc(CO)o1 | – | inactive | inactive | inactive | inactive | inactive | – | inactive | – | inactive
CCOCCO | – | – | inactive | inactive | inactive | inactive | – | inactive | inactive | inactive
C1CCCC1 | – | inactive | inactive | – | inactive | inactive | inactive | inactive | inactive | inactive
